According to PubChem BioAssay AID1508602 (The Scripps Research Institute Molecular Screening Center, 2020):
The whole screen tested about 650,000 compounds, of which about 6,800 (1%) were called active. No stated cut-off is given here; in the data, active means activation above about 4.9%; inactive means the rest. The entries come from a sample that favours actives as a whole.

biological target: G-protein coupled receptor 151 (Homo sapiens) (UniProt Q8TDV0); test: activates the human receptor GPR151, primary screen, cell-based, PathHunter beta-arrestin, luminescence (AID 1508602); conditions: PathHunter beta-arrestin GPR151 cells, at 11.2 µM, active compounds read high;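 further: 0% = median of compound wells and 100% = cells with positive control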
Sequence (Q8TDV0 whole entry, looked up): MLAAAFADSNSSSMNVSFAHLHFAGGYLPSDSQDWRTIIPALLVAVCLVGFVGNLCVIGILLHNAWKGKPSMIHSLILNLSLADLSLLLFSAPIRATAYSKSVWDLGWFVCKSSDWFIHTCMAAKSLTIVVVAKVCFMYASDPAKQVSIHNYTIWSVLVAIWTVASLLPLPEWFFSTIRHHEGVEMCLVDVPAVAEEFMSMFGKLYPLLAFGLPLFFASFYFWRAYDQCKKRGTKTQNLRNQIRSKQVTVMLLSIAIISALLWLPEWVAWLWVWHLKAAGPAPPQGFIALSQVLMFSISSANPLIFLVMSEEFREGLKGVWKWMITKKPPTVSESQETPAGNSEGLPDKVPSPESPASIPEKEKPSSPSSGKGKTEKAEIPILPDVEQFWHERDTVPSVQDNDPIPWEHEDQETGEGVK

SMILES	activation
Cc1cccc(Nc2nnc(SCC(=O)N3CCCC3=O)s2)c1C	-1.1% (inactive)
CCCc1cc(=O)[nH]c2nnc(SCC(=O)Nc3cc(OC)ccc3OC)n12	-0.547% (inactive)
CC[n+]1cc(C)ccc1/C=C/c1ccc(N(C)C)cc1	5.25% (active)
CCC(CC)C(=O)Nc1cccc(C(=O)N2CCCC2)c1	5.74% (active)
CC(C)NS(=O)(=O)c1ccc(OCC(=O)NC2CCCCCC2)cc1	-1.64% (inactive)
O=C(CSc1ccc(F)cc1)Nc1ccccc1-c1nc2ccccc2s1	-0.819% (inactive)
C#CCN1C(=O)C(O)(CC(=O)c2ccc(Br)cc2)c2ccccc21 (configuration not stated)	4.05% (inactive)
CCOC(=O)c1cccc(NC(=O)CCCOc2ccc(OC)cc2)c1	5.63% (active)
CCOc1ccc(CN2CCN(Cc3ccc4cc(F)ccc4n3)CC2CCO)cc1 (configuration not stated)	-0.448% (inactive)
Cc1ccnc(-n2c(=O)c3cc4c(=O)n(-c5cc(C)ccn5)c(=O)c4cc3c2=O)c1	-0.463% (inactive)
Cc1cc(CN(C)Cc2ccc(OCC(O)CN(C)Cc3ccccc3)cc2)n[nH]1 (configuration not stated)	5.48% (active)
COc1ccccc1C(=O)N/C(=C/c1ccc2c(c1)OCO2)C(=O)N1CCCCC1	0.0614% (inactive)
CCn1c(SCC(=O)O)nc2sc3c(c2c1=O)CC(C)(C)OC3	-0.501% (inactive)
CCSCCOC(=O)C1=C(C)NC2=C(C(=O)CC(c3cccs3)C2)C1c1cc(OC)c(O)c([N+](=O)[O-])c1 (configuration not stated)	0.362% (inactive)
CC(NC(=O)C12CC3CC(CC(C3)C1)C2)c1ccccc1 (configuration not stated)	1.54% (inactive)
CCOc1ccc(-c2ccc(SCC(=O)Nc3cc(C)on3)nn2)cc1	1.58% (inactive)
O=C(Cn1nnc2ccccc21)N/N=C/c1cccnc1	0.99% (inactive)
CCCOC(=O)C1=C(C)NC(=O)NC1c1ccc(Br)cc1 (configuration not stated)	9.45% (active)
COc1ccc(NC(=O)CSc2nc(=O)n(CCCN(C)C)c3c2CCC3)cc1OC	-0.304% (inactive)

SMILES	activation
COc1cc(C=O)ccc1OCc1ccc(Br)cc1	-0.687% (inactive)
CC(=O)Nc1nnc(CCOCC(C)OCCc2nnc(NC(C)=O)s2)s1 (configuration not stated)	5.04% (active)
CCNc1nc(NC(C)C)nc(OCCOC(C)=O)n1	5.11% (active)
CCOC(=O)COc1cccc2c(=O)n(CC(=O)Nc3cccc(Cl)c3)ccc12	-0.932% (inactive)
COc1cc(Cl)c(CNCc2ccccc2)cc1OC	-1.13% (inactive)
Cc1ccc(S(=O)(=O)Cn2nnnc2CN2CCN(c3ccccc3F)CC2)cc1	8.05% (active)
CCCSc1nnc2c(n1)OC(c1cccc(Br)c1)Nc1ccccc1-2 (configuration not stated)	-0.594% (inactive)
CN(C)CCNC(=O)C(=O)NCC1OCCCN1S(=O)(=O)c1ccc(F)cc1 (configuration not stated)	-0.149% (inactive)
COc1ccc(-c2cn3c(NC(=O)c4ccccc4)cnc3cn2)cc1	-2.03% (inactive)
Cc1ccc(C)c(NC(=O)CN(C)S(=O)(=O)c2ccc3nc(-c4ccccc4)[nH]c3c2)c1	-2.02% (inactive)
COc1ccc(-n2c(=S)[nH]c3cc(C(=O)Nc4cccc(Cl)c4)ccc3c2=O)c(OC)c1	1.31% (inactive)
O=C(N/N=C/c1ccccc1O)c1cc(-c2ccc(Cl)cc2)n[nH]1	-0.397% (inactive)
CSc1ccc(/C=N/NC(N)=S)cc1	0.328% (inactive)
COc1ccc(/C=N/N2CCN(c3ccccn3)CC2)cc1	0.849% (inactive)
CC1=C(C(=O)OCCOc2ccccc2)C(c2ccccc2F)NC(=O)N1 (configuration not stated)	-1.1% (inactive)
O=C(CC1C(=O)NCCN1C(=O)c1ccc([N+](=O)[O-])cc1)Nc1cccc(Cl)c1 (configuration not stated)	7.94% (active)
Cc1ccc(CS(=O)(=O)CC2Nc3ccc(C(=O)NC4CCCC4)cc3NC2=O)cc1 (configuration not stated)	-0.216% (inactive)
COC(=O)Cn1ncc2c3ccccc3n(Cc3cccc(Cl)c3)c2c1=O	4.95% (active)
CC(C)(C)c1ccc(C2/C(=C(/O)c3ccccc3)C(=O)C(=O)N2c2ccc(OCC(=O)O)cc2)cc1 (configuration not stated)	-0.849% (inactive)

SMILES	activation
COc1ccc(NC(=O)Cc2ccc(C)cc2)cc1	-2.5% (inactive)
COc1cccc(NC(=O)CCCOc2ccc(C)cc2)c1	0.676% (inactive)
CN(Cc1ccccc1)C(=O)c1nc2ccc(-c3cn[nH]c3)cc2s1	5.86% (active)
CC(C)Nc1cc(N2CCC3(CC2)OCCO3)c2noc3c2c1C(=O)c1ccccc1-3	3.8% (inactive)
CC1=NOC(=O)/C1=C/c1ccc(-c2cc(C)c(C)cc2[N+](=O)[O-])o1	0.0267% (inactive)
COC(=O)c1cc(NC(=O)C2C3C=CC(C3)C2C(=O)O)cc(C(=O)OC)c1 (configuration not stated)	-0.454% (inactive)
CC(C)C[C@@H]1NC(=O)[C@H]2CN(Cc3ccccc3Cl)CCN2C1=O	1.34% (inactive)
O=C(Cc1cccs1)N1CCCCC1c1nc2ccccc2[nH]1 (configuration not stated)	0.204% (inactive)
O=c1c2c([nH]c(=S)n1Cc1ccco1)-c1ccccc1CC21CCCCC1	-0.102% (inactive)
COc1cccc(/C=C(\C#N)c2nc3ccc(C)cc3[nH]2)c1OC	13.2% (active)
N#C/C(=C/c1ccc(Br)o1)C(=O)NCCc1c[nH]c2ccccc12	0.189% (inactive)
Cc1c(C(=O)Nc2nnc(C3CC3)s2)oc2ccc(Br)cc12	-0.544% (inactive)
COCCNC(=O)c1cnn2c(C)c(Cc3ccc(Cl)cc3)c(C)nc12	0.41% (inactive)
O=C(Cc1cccs1)NCCS(=O)(=O)N1CCN(CCc2ccccc2)CC1	0.729% (inactive)
NC(=O)c1ccc(NC(=O)CSc2nc(N)c(NC(=O)c3ccccc3)c(=O)[nH]2)cc1	-0.254% (inactive)
CCc1cc2cc(OC)ccc2nc1SCC(=O)Nc1nccs1	0.182% (inactive)
Cc1ccc([N+](=O)[O-])cc1NC(=O)CC12CC3CC(CC(C3)C1)C2	2.69% (inactive)
C=CCc1ccccc1OCCN1CCNCC1	5.95% (active)
CCCN(CCC)C(=O)c1cc2cccc(OC)c2oc1=O	2.62% (inactive)
